Active and inactive are the calls of the source. How the calls were made is not given here.
Test system: HIV-1 nucleocapsid protein NCp7 (binding to TG oligonucleotide)
Experiment: HIV Nucleocapsid (AID 346);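 further: potency is for inhibitors that block NC binding and lower polarization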
Conditions: HIV-1 NC / fluorescein-TGTGTGTG probe, fluorescence polarization
How it was run: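 Fluorescence polarization readout: labelled TG4xF oligo (10 nM) with 100 nM nucleocapsid protein, high-salt (250mM NaCl) Hepes pH 7.5 buffer containing zinc and fresh reducing agents. Compounds added by pin tool; incubation 1 hr, room temperature.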
Potency means the concentration at half of the fitted maximal effect.

SMILES | Potency
COc1ccccc1-c1ccc2ncnc(N3CCOCC3)c2c1 | > 20 µM (inactive)
COc1ccccc1CNc1ncncc1-c1ccccc1CN(C)C | > 20 µM (inactive)
N#Cc1ccc(CN2CCC3(CC2)CCN(C(=O)c2cnccn2)CC3)cc1 | > 20 µM (inactive)
Clc1ccccc1-c1nc(NCc2cccs2)c2ccccc2n1 | > 20 µM (inactive)
Cn1c(=O)cnc2cnc(Nc3ccccc3)nc21 | > 4 µM (inactive)
O=C(c1cc(C(F)(F)F)cc(C(F)(F)F)c1)N1CCC2(CC1)CN(Cc1ccccc1)C2 | > 20 µM (inactive)
O=c1c(-c2cccs2)nc2cnc(N3CCOCC3)nc2n1Cc1ccc(F)cc1 | > 20 µM (inactive)
O=C(c1ccncc1)N1CCC[C@@]2(CCN(Cc3ccccc3)C2)C1 | > 20 µM (inactive)
CN(C)c1ccc(-c2ccc3ncnc(NC4CC4)c3c2)cc1 | > 20 µM (inactive)
COc1cccc(Nc2ncc3nc(-c4ccccc4)c(=O)n(Cc4cccs4)c3n2)c1 | > 20 µM (inactive)
COc1ccc(NC(=O)N2CC[C@@]3(CCCN(C(=O)c4ccncc4)C3)C2)cc1 | > 20 µM (inactive)
O=C(c1ccncc1)N1CCC2(CCCN(Cc3ccccc3)C2)CC1 | > 20 µM (inactive)
CN(C)C(=O)c1ccc(-c2ccc3ncnc(N4CCC(C(=O)O)CC4)c3c2)cc1 | > 20 µM (inactive)
COc1ncc2nc(-c3ccccc3)c(=O)n(CCc3ccccc3)c2n1 | > 20 µM (inactive)
N#Cc1ccc(CN2CCC3(CC2)CCN(C(=O)c2cccc(F)c2)CC3)cc1 | > 20 µM (inactive)
FC(F)(F)c1ccccc1-c1ccc2ncnc(NCc3cccs3)c2c1 | > 20 µM (inactive)
CC(C)NC(=O)N1CC2(CCN(S(=O)(=O)c3ccccc3)CC2)C1 | > 20 µM (inactive)
Cc1noc(C)c1-c1ccc2ncnc(NC3CC3)c2c1 | > 20 µM (inactive)
COCC(=O)N1CCC2(CC1)CCN(c1ncccn1)CC2 | > 20 µM (inactive)
COCC(=O)N1CCC2(CCN(Cc3ccccc3)CC2)CC1 | > 20 µM (inactive)
COc1ccc(Oc2ncc3ncc(=O)n(CCc4ccccc4)c3n2)cc1 | > 20 µM (inactive)
CN(C)c1ncc2nc(-c3cccs3)c(=O)n(Cc3cccs3)c2n1 | > 4 µM (inactive)
Cc1ccccc1-c1nccc(NCc2cccs2)n1 | > 20 µM (inactive)
COc1ccccc1-c1cc(NCc2cccs2)ncn1 | > 20 µM (inactive)
